Reference: PubChem BioAssay (NCI)
This is part of a sample that, as a whole, favours compounds with a hit. Of some 83,000 tested, about 20% had one in any assay.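 A percent growth of 40 corresponds to 60% growth inhibition; 0 means no net growth; -100 means all cells died. Active threshold: below 10.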 Activity calls are given as the source filed them.

system: SNB-75 CNS; assay: NCI-60 one-dose screen, 48 h (100 = growth as untreated, 0 = no growth, -100 = all killed); conditions: 10 µM unless noted

Row | Compound | growth
1 | O=NN1CCCc2cccc(O)c21 | 21.8% (inactive)
2 | Fc1ccc2c(c1)c(-c1nc(-c3c[nH]c4ncccc34)cs1)cn2CCN1CCOCC1 | 32.9% (inactive)
3 | CC(=O)Nc1nc2c(s1)CC[C@@]1(C)C2=CC[C@H]2[C@@H]3CC[C@H](O)[C@@]3(C)CC[C@@H]21 | 54.5% (inactive)
4 | CN(C)CC(C(=O)Cc1ccccc1)c1ccccc1 (stereo unspecified) | 73.4% (inactive)
5 | CCOC(=O)[C@@H](C)C[C@H](Cc1ccccc1)NC(=O)c1csc([C@@H](C[C@H](C(C)C)N(C)C(=O)[C@H](CCC(C)C)NC(=O)[C@H]2CCCCN2C)OC(C)=O)n1 | 37.6% (inactive)
6 | CCCCCCCCCCCCCCCCCC1OC[C@H](COC(=O)O[C@@H](C(=O)O[C@H]2C[C@@]3(O)[C@@H](OC(=O)c4ccccc4)[C@@H]4[C@]5(OC(C)=O)CO[C@@H]5C[C@H](O)[C@@]4(C)C(=O)[C@H](OC(C)=O)C(=C2C)C3(C)C)[C@@H](NC(=O)c2ccccc2)c2ccccc2)O1 (stereo partly specified) | 59.1% (inactive)
7 | c1cnc2[nH]cc(-c3csc(-c4cn(CCCCN5CCCCC5)c5ccccc45)n3)c2c1 | 70.3% (inactive)
8 | C=C1C[C@](OC)([C@H](O)C(=O)N[C@@H](OC)[C@@H]2C[C@@H](O)C(C)(C)[C@@H](C[C@@H](COC)OC)O2)O[C@H](C)[C@@H]1C | -100% (active)
9 | O=C(Nc1ccc(O)cc1)C(Cl)(Cl)Cl | 98.5% (inactive)
10 | Cc1c(NS(=O)(=O)c2ccccc2)ccc([N+](=O)[O-])c1Cl | 75.4% (inactive)
11 | CCCCN1CCCC[C@@H]1C(=O)N[C@H](C(=O)N(C)[C@H](C[C@@H](OC(C)=O)c1nc(C(=O)NC2CCC(C(=O)OC)CC2)cs1)C(C)C)C(C)C (stereo partly specified) | -4.95% (active)
12 | Cn1cc(-c2csc(-c3cn(CCCCN4CCCCC4)c4ccc(F)cc34)n2)c2cccnc21 | 68.8% (inactive)
13 | CC1=C(CN)C2=C(C)C3(CC3)[C@@](C)(O)C(=O)C2=C1 | 57.7% (inactive)
14 | CC(=O)O[C@H]1C(=O)[C@@]2(C)[C@H]([C@H](OC(=O)c3ccccc3)[C@]3(O)C[C@H](OC(=O)[C@H](OC(=O)OC[C@H]4COC(C)(C)O4)[C@@H](NC(=O)c4ccccc4)c4ccccc4)C(C)=C1C3(C)C)[C@]1(OC(C)=O)CO[C@@H]1C[C@@H]2O | -20.5% (active)
15 | Cn1cc(-c2csc(-c3cn(CCN4CCOCC4)c4ccc(F)cc34)n2)c2cccnc21 | 51.1% (inactive)
16 | Brc1ccc2c(c1)c(-c1nc(-c3c[nH]c4ncccc34)cs1)cn2CCN1CCOCC1 | 56.4% (inactive)
17 | COC(=O)[C@@H](C)C[C@H](Cc1ccccc1)NC(=O)c1csc([C@@H](C[C@H](C(C)C)N(C)C(=O)[C@@H](NC(=O)[C@H]2CCCCN2C)C2CCCCC2)OC(C)=O)n1 | 5.81% (active)
18 | CC(=O)OC1CCC2(C)C(CCC3C2CC(=O)C2(C)C3CC(Sc3ccc(N(CCCl)CCCl)cc3)C2C(C)=O)C1 (stereo unspecified) | 111% (inactive)
19 | COc1ccc(S(=O)(=O)N(Cc2ccc3c(c2)C=CC(C)(C)O3)c2ccccc2)cc1OC | 83.1% (inactive)
20 | CC[C@H](C)[C@H](NC(=O)[C@H]1CCCCN1C)C(=O)N(C)[C@H](CC(=O)c1nc(C(=O)N[C@@H](Cc2ccccc2)C[C@H](C)C(=O)O)cs1)C(C)C | 49.3% (inactive)
21 | COC(=O)[C@@H](C)C[C@H](Cc1ccccc1)NC(=O)c1csc([C@@H](C[C@H](C(C)C)N(C)C(=O)[C@@H](NC(=O)C23CC(NC(C)=O)(C2)C3)C2CC2)OC(C)=O)n1 | 14% (inactive)
22 | O=C1CC2(CC3(Cl)C(Cl)=C(Cl)C2(Cl)C3(Cl)Cl)C(=O)O1 (stereo unspecified) | 89.4% (inactive)
23 | C[n+]1c(/C=C/c2ccc(N(CCCl)CCCl)cc2)sc2ccccc21 | 74.5% (inactive)
24 | CC[C@H](C)[C@H](NC(=O)NC(C)(C)C)C(=O)N(C)[C@H](C[C@@H](OC(C)=O)c1nc(C(=O)N[C@@H](Cc2ccccc2)C[C@H](C)C(=O)OC)cs1)C(C)C | 34.1% (inactive)
25 | CCCCCCCC[N+](C)(CCCCCCCC)CCCCCCCC | -100% (active)
26 | CC(=O)O[C@H]1C(=O)[C@@]2(C)[C@H]([C@H](OC(=O)c3ccccc3)[C@]3(O)C[C@H](OC(=O)[C@H](OC(=O)OC[C@@H]4COC(C)(C)O4)[C@@H](NC(=O)c4ccccc4)c4ccccc4)C(C)=C1C3(C)C)[C@]1(OC(C)=O)CO[C@@H]1C[C@@H]2O | -15.6% (active)
